According to PubChem BioAssay AID1159580 (chemical genetic matrix, 2015):
The whole screen tested about 5,500 compounds, of which about 2,000 (36%) were called active. About 18% were inconclusive and are not listed. No stated cut-off is given here; in the data, active means normalized growth mostly below about 0.91 (no sharp cut-off); inconclusive means no clear call, values can overlap the other calls; inactive means mostly above about 0.92. The list shows a part of the results.

Assay: chemical genetic growth profiling, strain panel (AID 1159580);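 further: tested at 20 µM; growth read once vehicle control cultures reached saturation at 30 °C; 1 = growth at the plate median or of vehicle wells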
Settings: growth OD
[1] = S. cerevisiae deletion strains, locus YHR030C, strain SLT2, stronger effect = lower value
[2] = S. cerevisiae deletion strains, locus YJL095W, strain BCK1, stronger effect = lower value
[3] = S. cerevisiae deletion strains, locus YGR229C, strain SMI1, stronger effect = lower value
[4] = S. cerevisiae deletion strains, locus YMR307W, strain GAS1, stronger effect = lower value
[5] = S. cerevisiae deletion strains, locus YNL153C, strain GIM3, stronger effect = lower value

Measured: normalized growth

COc1cc(O)c(C(C)=O)c(O)c1
inactive: [1] 1.05 | S. cerevisiae deletion strains, locus YHR079C, strain IRE1, stronger effect = lower value 1.03 | [2] 0.989 | S. cerevisiae deletion strains, locus YJR066W, strain TOR1, stronger effect = lower value 0.979 | S. cerevisiae deletion strains, locus YLR113W, strain HOG1, stronger effect = lower value 0.935 | S. cerevisiae deletion strains, locus YNL183C, strain NPR1, stronger effect = lower value 0.925 | S. cerevisiae deletion strains, locus YOR231W, strain MKK1, stronger effect = lower value 1.04 | S. cerevisiae deletion strains, locus YPL256C, strain CLN2, stronger effect = lower value 0.992

Nc1nc2c(nc(Br)n2C2OC3COP(=O)(O)O[C@@H]3C2O)c(=O)[nH]1 (stereo partly drawn)
inactive: S. cerevisiae deletion strains, locus YAL040C, strain CLN3, stronger effect = lower value 0.947 | S. cerevisiae deletion strains, locus YDR363W, strain ESC2, stronger effect = lower value 0.993 | S. cerevisiae deletion strains, locus YER002W, strain NOP16, stronger effect = lower value 1.02 | [3] 1.02 | [4] 0.998 | [5] 1.05 | S. cerevisiae deletion strains, locus YNL175C, strain NOP13, stronger effect = lower value 1.02 | S. cerevisiae deletion strains, locus YNL197C, strain WHI3, stronger effect = lower value 1.01 | S. cerevisiae deletion strains, locus YNL224C, strain SQS1, stronger effect = lower value 1.02 | S. cerevisiae deletion strains, locus YOR083W, strain WHI5 (second series), stronger effect = lower value 1.02

COc1cc(OC)cc(OC)c1
inactive: S. cerevisiae deletion strains, locus YAL013W, strain DEP1, stronger effect = lower value 1.01 | S. cerevisiae deletion strains, locus YBR021W, strain FUR4, stronger effect = lower value 1.02 | S. cerevisiae deletion strains, locus YBR229C, strain ROT2, stronger effect = lower value 1.01 | S. cerevisiae deletion strains, locus YDL035C, strain GPR1, stronger effect = lower value 1.02 | S. cerevisiae deletion strains, locus YDL074C, strain BRE1, stronger effect = lower value 1.01 | S. cerevisiae deletion strains, locus YDL101C, strain DUN1, stronger effect = lower value 1 | S. cerevisiae deletion strains, locus YDL134C, strain PPH21, stronger effect = lower value 1 | S. cerevisiae deletion strains, locus YDL185W, strain tfp1, stronger effect = lower value 0.982 | S. cerevisiae deletion strains, locus YDR150W, strain NUM1, stronger effect = lower value 1.01 | S. cerevisiae deletion strains, locus YDR162C, strain NBP2, stronger effect = lower value 1.02 | S. cerevisiae deletion strains, locus YEL061C, strain CIN8, stronger effect = lower value 1 | S. cerevisiae deletion strains, locus YER155C, strain BEM2, stronger effect = lower value 1.01 | S. cerevisiae deletion strains, locus YER167W, strain BCK2, stronger effect = lower value 1.01 | S. cerevisiae deletion strains, locus YGL248W, strain PDE1, stronger effect = lower value 1.01 | S. cerevisiae deletion strains, locus YGR078C, strain PAC10, stronger effect = lower value 1.01 | [3] 1 | [1] 1.01 | S. cerevisiae deletion strains, locus YHR129C, strain ARP1, stronger effect = lower value 1.01 | S. cerevisiae deletion strains, locus YIL066C, strain RNR3, stronger effect = lower value 1.01 | S. cerevisiae deletion strains, locus YIL073C, strain SPO22, stronger effect = lower value 1 | [2] 1.01 | S. cerevisiae deletion strains, locus YJL134W, strain LCB3, stronger effect = lower value 1 | S. cerevisiae deletion strains, locus YJL187C, strain SWE1 (second series), stronger effect = lower value 1.02 | S. cerevisiae deletion strains, locus YJR043C, strain POL32, stronger effect = lower value 0.994 | S. cerevisiae deletion strains, locus YJR075W, strain HOC1, stronger effect = lower value 1 | S. cerevisiae deletion strains, locus YKL009W, strain mrt4, stronger effect = lower value 0.898 | S. cerevisiae deletion strains, locus YKL068W, stronger effect = lower value 1 | S. cerevisiae deletion strains, locus YKL190W, strain CNB1, stronger effect = lower value 1.01 | S. cerevisiae deletion strains, locus YLR039C, strain RIC1, stronger effect = lower value 1.01 | S. cerevisiae deletion strains, locus YLR058C, strain SHM2, stronger effect = lower value 1.01 | S. cerevisiae deletion strains, locus YLR262C, strain YPT6, stronger effect = lower value 1.04 | S. cerevisiae deletion strains, locus YLR330W, strain CHS5, stronger effect = lower value 1 | S. cerevisiae deletion strains, locus YLR342W, strain FKS1 (second series), stronger effect = lower value 0.983 | S. cerevisiae deletion strains, locus YML016C, strain PPZ1, stronger effect = lower value 1 | S. cerevisiae deletion strains, locus YMR263W, strain SAP30, stronger effect = lower value 1.02 | [4] 0.961 | S. cerevisiae deletion strains, locus YNL067W, strain RPL9B, stronger effect = lower value 1.02 | S. cerevisiae deletion strains, locus YNL128W, strain TEP1, stronger effect = lower value 1.02 | [5] 1.02 | S. cerevisiae deletion strains, locus YNL233W, strain BNI4, stronger effect = lower value 1.02 | S. cerevisiae deletion strains, locus YNL322C, strain KRE1, stronger effect = lower value 1.01 | S. cerevisiae deletion strains, locus YNR052C, strain pop2, stronger effect = lower value 1 | S. cerevisiae deletion strains, locus YOL006C, strain TOP1, stronger effect = lower value 0.948 | S. cerevisiae deletion strains, locus YOR061W, strain CKA2, stronger effect = lower value 1 | S. cerevisiae deletion strains, locus YOR069W, strain VPS5, stronger effect = lower value 1 | S. cerevisiae deletion strains, locus YOR144C, strain elg1, stronger effect = lower value 0.997 | S. cerevisiae deletion strains, locus YPL055C, strain LGE1, stronger effect = lower value 1.02 | S. cerevisiae deletion strains, locus YPL241C, strain CIN2, stronger effect = lower value 1.01 | S. cerevisiae deletion strains, locus YPR141C, strain kar3, stronger effect = lower value 1.01 | S. cerevisiae strains, strain wild type, stronger effect = lower value 1.01
active: S. cerevisiae deletion strains, locus YCL029C, strain bik1, stronger effect = lower value 0.743 | S. cerevisiae deletion strains, locus YDL192W, strain arf1, stronger effect = lower value 0.102 | S. cerevisiae deletion strains, locus YDR101C, strain arx1, stronger effect = lower value 0.529 | S. cerevisiae deletion strains, locus YDR318W, strain mcm21, stronger effect = lower value 0.0697 | S. cerevisiae deletion strains, locus YDR388W, stronger effect = lower value 0.0643 | S. cerevisiae deletion strains, locus YDR502C, strain sam2, stronger effect = lower value 0.159 | S. cerevisiae deletion strains, locus YER110C, stronger effect = lower value 0.305 | S. cerevisiae deletion strains, locus YGL078C, strain dbp3, stronger effect = lower value 0.299 | S. cerevisiae deletion strains, locus YGL086W, strain mad1, stronger effect = lower value 0.0586 | S. cerevisiae deletion strains, locus YGR135W, strain pre9, stronger effect = lower value 0.0735 | S. cerevisiae deletion strains, locus YGR252W, strain gcn5, stronger effect = lower value 0.24 | S. cerevisiae deletion strains, locus YHR079C, strain IRE1 (second series), stronger effect = lower value 0.598 | S. cerevisiae deletion strains, locus YHR094C, strain hxt1, stronger effect = lower value 0.147 | S. cerevisiae deletion strains, locus YHR200W, strain rpn10, stronger effect = lower value 0.124 | S. cerevisiae deletion strains, locus YIL125W, strain kgd1, stronger effect = lower value 0.263 | S. cerevisiae deletion strains, locus YIR030C, strain dcg1, stronger effect = lower value 0.317 | S. cerevisiae deletion strains, locus YJL168C, strain set2, stronger effect = lower value 0.206 | S. cerevisiae deletion strains, locus YKL085W, strain MDH1 (second series), stronger effect = lower value 0.211 | S. cerevisiae deletion strains, locus YKL085W, strain MDH1, stronger effect = lower value 0.211 | S. cerevisiae deletion strains, locus YKR001C, strain vps1, stronger effect = lower value 0.127 | S. cerevisiae deletion strains, locus YLR102C, strain apc9, stronger effect = lower value 0.106 | S. cerevisiae deletion strains, locus YLR268W, strain sec22, stronger effect = lower value 0.0897 | S. cerevisiae deletion strains, locus YLR371W, strain rom2, stronger effect = lower value 0.0926 | S. cerevisiae deletion strains, locus YLR418C, strain cdc73, stronger effect = lower value 0.104 | S. cerevisiae deletion strains, locus YML032C, strain rad52, stronger effect = lower value 0.853 | S. cerevisiae deletion strains, locus YML124C, strain tub3, stronger effect = lower value 0.181 | S. cerevisiae deletion strains, locus YMR078C, strain ctf18, stronger effect = lower value 0.231 | S. cerevisiae deletion strains, locus YMR223W, strain ubp8, stronger effect = lower value 0.0875 | S. cerevisiae deletion strains, locus YNL250W, strain rad50, stronger effect = lower value 0.725 | S. cerevisiae deletion strains, locus YNL271C, strain bni1, stronger effect = lower value 0.351 | S. cerevisiae deletion strains, locus YNL298W, strain CLA4, stronger effect = lower value 0.725 | S. cerevisiae deletion strains, locus YNL307C, strain MCK1, stronger effect = lower value 0.0671 | S. cerevisiae deletion strains, locus YOL147C, strain pex11, stronger effect = lower value 0.838 | S. cerevisiae deletion strains, locus YOR136W, strain idh2, stronger effect = lower value 0.104 | S. cerevisiae deletion strains, locus YOR184W, strain ser1, stronger effect = lower value 0.0729 | S. cerevisiae deletion strains, locus YOR316C, strain cot1, stronger effect = lower value 0.096 | S. cerevisiae deletion strains, locus YPR119W, strain clb2, stronger effect = lower value 0.169 | S. cerevisiae deletion strains, locus YPR163C, strain tif3, stronger effect = lower value 0.0751 | S. cerevisiae deletion strains, locus YPR167C, strain met16, stronger effect = lower value 0.0964 | S. cerevisiae deletion strains, strain wtn01, stronger effect = lower value 0.0632
